Assay outcomes (PubChem)
An excerpt weighted towards active compounds, which were near 2% of everything screened.
697 NFkB inh – inhibitors of the PMA/ionomycin-induced NF-kB reporter in 697 B cells | 697 B-cell NF-kB luciferase reporter, 16 h | inhibition, % at 4 µM | 0.33% of 330,000 active | AID 435022; in the data active = inhibition above about 35%
Gli-Sufu antag – antagonists of Gli-Sufu signaling. Sufu-KO-LIGHT fibroblasts, Gli luciferase reporter luminescence. inhibition, % at 5 µM. 0.74% of 340,000 active;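 active = inhibition above about 55%, limit read from the data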;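 also: 0% = DMSO-treated cells and 100% = wells with medium but no cells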
GalR3 antagonist – blocks the human galanin receptor 3; O60755; HEK293 GalR3-CNG cAMP membrane potential fluorescence; galR3 body fused to GalR1 C-terminus; inhibition, % at 3 µM; 0.44% of 360,000 active;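 active = inhibition above the screen-wide average plus 3 SD, cut at about 13% in these data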;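 also: forskolin and galanin both at EC90 stimulate the cells; cAMP rise reported by CNG channel membrane potential dye signal; 0% = forskolin plus galanin with DMSO and 100% = forskolin alone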
Target sequence (O60755 1-299 limits assumed): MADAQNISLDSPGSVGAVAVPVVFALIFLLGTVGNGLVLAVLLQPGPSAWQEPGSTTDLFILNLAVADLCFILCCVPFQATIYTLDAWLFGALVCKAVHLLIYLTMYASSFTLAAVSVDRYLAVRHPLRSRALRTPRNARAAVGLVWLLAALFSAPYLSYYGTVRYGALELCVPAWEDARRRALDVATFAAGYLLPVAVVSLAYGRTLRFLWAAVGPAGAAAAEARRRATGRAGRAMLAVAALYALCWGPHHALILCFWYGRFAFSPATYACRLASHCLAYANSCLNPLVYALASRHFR
COUP-TFII inh – NR2F2 (human) inhibition, primary screen; P24468; HEK293T NGFI-A luciferase reporter, luminescence; inhibition, % at 8.6 µM; 0.7% of 370,000 active; AID 686940;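 active = inhibition above a per-plate cutoff, mean inhibition of test wells between control levels plus 3 SD, cut at about 38% in these data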;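 also: cells cotransfected with COUP-TFII expression vector driving the NGFI-A reporter; 0% = median of COUP-TF2 test wells and 100% = reporter-only cells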
Target sequence (P24468 whole entry, looked up): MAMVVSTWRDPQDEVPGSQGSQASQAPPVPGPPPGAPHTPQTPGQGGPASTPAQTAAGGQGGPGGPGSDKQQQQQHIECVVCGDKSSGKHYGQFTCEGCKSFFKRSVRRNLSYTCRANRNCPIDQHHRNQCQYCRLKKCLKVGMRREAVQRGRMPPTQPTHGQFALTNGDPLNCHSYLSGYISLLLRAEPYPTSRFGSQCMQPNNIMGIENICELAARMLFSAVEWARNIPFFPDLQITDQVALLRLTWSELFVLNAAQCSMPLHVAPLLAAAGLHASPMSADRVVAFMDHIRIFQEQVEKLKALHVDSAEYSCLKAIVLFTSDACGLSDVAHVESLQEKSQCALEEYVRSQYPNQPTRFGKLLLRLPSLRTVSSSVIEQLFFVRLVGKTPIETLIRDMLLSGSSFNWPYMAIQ
Jurkat NFkB inh – inhibitors of the PMA/ionomycin-induced NF-kB reporter in Jurkat cells; AID 435003; 0.53% of 330,000 active; PMA/ionomycin-induced NF-kB luciferase reporter, luminescence; inhibition, % at 4 µM; in the data active = inhibition above about 50%
Jurkat NFkB conf – inhibitors of the PMA/ionomycin-induced NF-kB reporter in Jurkat cells, retest. shares compounds with Jurkat NFkB inh. Jurkat NF-kB luciferase, 16 h. inhibition, % at 4 µM. 27% of 2,700 active. AID 435020;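 active = inhibition reaching about 45% at 4 µM in either replicate, limit read from the data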;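 also: plate controls were PMA/ionomycin stimulated DMSO wells for no effect and unstimulated DMSO wells for full effect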
697 NFkB conf – lowers PMA/ionomycin-induced NF-kB signal in 697 B cells | shares compounds with 697 NFkB inh | 697 B-cell NF-kB luciferase, 16 h | inhibition, % at 4 µM | 35% of 2,000 active | AID 449746; in the data active = inhibition mostly above about 28%, no sharp cut-off; inactive = mostly below about 22%
Gli-Sufu confirm – confirmation of Gli-SUFU pathway antagonists; 40% of 2,500 active; Sufu-KO-LIGHT cells, Gli luciferase reporter, luminescence; inhibition, % at 5 µM; shares compounds with Gli-Sufu antag;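 active = mean inhibition at 5 µM reaching about 45%, limit read from the data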;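 also: plate controls were DMSO-treated cells for no effect and wells lacking cells for full effect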
Gli cytotox – cytotoxic in Gli-SUFU antagonist counter-screen | Sufu-KO-LIGHT cells cytotoxicity, ATP luminescence | 32% of 2,500 active | cytotoxicity, % at 5 µM | shares compounds with Gli-Sufu antag;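 active = mean cytotoxicity at 5 µM above about 25%, limit read from the data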;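 also: cells exposed to compound overnight for roughly 16 to 18 hours; plate controls were DMSO wells with cells for no effect and medium without cells for full effect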
Wnt3a cs – inhibits Wnt3a reporter, counter-screen for Gli-SUFU antagonists. shares compounds with Gli-Sufu antag. Wnt-LIGHT cells, Wnt3a-driven luciferase reporter, luminescence. inhibition, % at 6.25 µM. 20% of 2,500 active. AID 651995;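 active = mean inhibition above about 25%, limit read from the data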
GalR3 antag conf – GalR3 (human) antagonism, confirmation | shares compounds with GalR3 antagonist | 59% of 1,600 active | inhibition, % at 3 µM | HEK293 GalR3 CNG cAMP biosensor, membrane potential fluorescence; galR3 fused to GalR1 carboxy tail; challenged with forskolin and galanin at EC90;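 active = inhibition above the primary screen's cutoff, the mean inhibition of all screened compounds plus 3 SD, cut at about 13% in these data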;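 also: 0% = forskolin plus galanin and 100% = forskolin alone with DMSO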
HEK-CNG parental – acts as nonspecific agonist in parental HEK-CNG cells | shares compounds with GalR3 antagonist | HEK293-CNG parental cells, cAMP membrane potential fluorescence; normalised: DMSO wells 0%, forskolin wells 100% | activation, % at 3 µM | 10% of 1,600 active; in the data active = activation above about 1.3%
* = called active by the depositor.

Results for CC(C)c1ccc(/C=C/C(=O)NC2=NCCS2)cc1 ?
697 NFkB inh: -171; Jurkat NFkB inh: -204; Jurkat NFkB conf: -102

How did CCC(=O)NC(c1ccc(C)cc1)c1ccc2cccnc2c1O (stereo not given) do in these assays?
697 NFkB inh: -6; Gli-Sufu antag: 89*; GalR3 antagonist: -7; COUP-TFII inh: -19; Jurkat NFkB inh: 55*; Jurkat NFkB conf: 76*; Gli-Sufu confirm: 82*; Gli cytotox: 42*; Wnt3a cs: 83*

How did O=C(NS(=O)(=O)N1CCCC1)C1=C(N2CCCC2)COC1=O do in these assays?
697 NFkB inh: -12; Gli-Sufu antag: -22; COUP-TFII inh: -83; Jurkat NFkB inh: -7; GalR3 antag conf: 0; HEK-CNG parental: 0

Results for Cc1ccc(-c2nnc(/C=C/c3ccccc3)o2)cc1 ?
697 NFkB inh: -312; Gli-Sufu antag: -31; GalR3 antagonist: -1; COUP-TFII inh: -24; Jurkat NFkB inh: -188; Jurkat NFkB conf: -149; 697 NFkB conf: -253

How did CC(C)Oc1ccccc1C1CC(=O)Nc2cc3c(cc21)OCCO3 (stereo not given) do in these assays?
697 NFkB inh: -20; Gli-Sufu antag: 55; GalR3 antagonist: -2; COUP-TFII inh: -43; Jurkat NFkB inh: 78*; Jurkat NFkB conf: 51*; Gli-Sufu confirm: 60*; Gli cytotox: 59*; Wnt3a cs: 5

How did Cc1ccc(N/C(N)=N/c2nc(CSc3nnc(C)s3)cc(=O)[nH]2)c(C)c1 do in these assays?
697 NFkB inh: -5; Gli-Sufu antag: 52; GalR3 antagonist: -3; COUP-TFII inh: 0; Jurkat NFkB inh: 72*; Jurkat NFkB conf: 52*; Gli-Sufu confirm: 57*; Gli cytotox: 56*; Wnt3a cs: -28

Results for CCn1c(C)nc2cc(-c3nc4n(n3)Cc3ccccc3-4)ccc21 ?
697 NFkB inh: 70*; Gli-Sufu antag: 87*; Jurkat NFkB inh: 91*; Jurkat NFkB conf: 91*; 697 NFkB conf: 74*

Results for Brc1ccc(-c2ncc(-c3ccccc3)cn2)cc1 ?
697 NFkB inh: -289; Gli-Sufu antag: -81; COUP-TFII inh: -37; Jurkat NFkB inh: -150; 697 NFkB conf: -210; GalR3 antag conf: 3; HEK-CNG parental: 0

What do the screens show for `CCOc1cc(C(=O)N/N=C/C(Br)=C/c2ccccc2)cc(OCC)c1OCC`?
697 NFkB inh: -28; Gli-Sufu antag: 55; GalR3 antagonist: -11; COUP-TFII inh: -8; Jurkat NFkB inh: 58*; Jurkat NFkB conf: 48; Gli-Sufu confirm: 64*; Gli cytotox: 47*; Wnt3a cs: -41

What do the screens show for `CC(=O)c1ccc(NS(=O)(=O)c2ccc(C)cc2)cc1`?
697 NFkB inh: 10; Gli-Sufu antag: 55; GalR3 antagonist: -4; COUP-TFII inh: 7; Jurkat NFkB inh: 18; Gli-Sufu confirm: 30; Gli cytotox: 14; Wnt3a cs: 11

Results for N#C/C(=C\c1ccc(N2CCOCC2)cc1)c1ccccc1 ?
697 NFkB inh: -254; Gli-Sufu antag: 20; GalR3 antagonist: -4; COUP-TFII inh: -27; Jurkat NFkB inh: -180; Jurkat NFkB conf: -98; 697 NFkB conf: -200

How did COc1cc(C2c3cc4c(cc3C(OC3OC5COC(c6cccs6)OC5C(O)C3O)C3COC(=O)C23)OCO4)cc(OC)c1O (stereo not given) do in these assays?
697 NFkB inh: -35; Gli-Sufu antag: 82*; GalR3 antagonist: -2; COUP-TFII inh: -22; Jurkat NFkB inh: 80*; Jurkat NFkB conf: 94*; Gli-Sufu confirm: 81*; Gli cytotox: 72*; Wnt3a cs: 57*

What do the screens show for `CC1=CC(C)(C)N(S(=O)(=O)c2ccc(C)cc2)c2cc(C)ccc21`?
697 NFkB inh: -95; Gli-Sufu antag: 59*; GalR3 antagonist: -1; COUP-TFII inh: -63; Jurkat NFkB inh: 50*; Jurkat NFkB conf: 53*; Gli-Sufu confirm: 58*; Gli cytotox: 62*; Wnt3a cs: -5

What do the screens show for `Cc1cc(Cl)c(S(=O)(=O)N2CCN(c3ccc(F)cc3)CC2)cc1OCC(=O)NC1CCCCC1`?
697 NFkB inh: 98*; Gli-Sufu antag: 58*; GalR3 antagonist: 97*; COUP-TFII inh: 11; Jurkat NFkB inh: 65*; Jurkat NFkB conf: 75*; 697 NFkB conf: 92*; GalR3 antag conf: 110*; HEK-CNG parental: -1

Results for O=C(CCn1nnc(-c2cccs2)n1)N1CCCC1 ?
COUP-TFII inh: -11

What do the screens show for `CC(C)(C)C(=O)CSc1ncnc2c1cnn2-c1ccccc1`?
697 NFkB inh: -258; Gli-Sufu antag: -102; GalR3 antagonist: 3; COUP-TFII inh: -7; Jurkat NFkB inh: -161; Jurkat NFkB conf: -94; 697 NFkB conf: -194

Results for COc1cc(-c2noc(C)c2/C=C/c2ccc(OC(C)=O)cc2)cc(OC)c1OC ?
697 NFkB inh: -45; Gli-Sufu antag: 53; GalR3 antagonist: 4; COUP-TFII inh: -96; Jurkat NFkB inh: 68*; Jurkat NFkB conf: 49*; Gli-Sufu confirm: 69*; Gli cytotox: 58*; Wnt3a cs: 5

Results for Nc1ccc(C(=O)OCc2nc3cc4ccccc4cc3[nH]2)cc1 ?
697 NFkB inh: inactive; Gli-Sufu antag: 0; GalR3 antagonist: -2; COUP-TFII inh: -72; Jurkat NFkB inh: -42; 697 NFkB conf: -381

How did CCO[C@@H]1OC(C(=O)NCc2nc3ccccc3[nH]2)=C[C@H](C(C)(C)C)[C@H]1CCCO do in these assays?
697 NFkB inh: -63; Gli-Sufu antag: 51; GalR3 antagonist: 4; COUP-TFII inh: -99; Jurkat NFkB inh: 73*; Jurkat NFkB conf: 55*; Gli-Sufu confirm: 58*; Gli cytotox: 60*; Wnt3a cs: -51

Results for C=C1C(=O)C=C2CN(C(=O)c3ccccc3)[C@@](Cc3ccc(F)cc3)(C(=O)OC)[C@@H]12 ?
697 NFkB inh: inactive; Gli-Sufu antag: 62*; Jurkat NFkB inh: 83*; Jurkat NFkB conf: 76*; 697 NFkB conf: -250

How did CCN(CC)c1ccc(/C=C(\C#N)c2ccccn2)cc1 do in these assays?
697 NFkB inh: -290; Gli-Sufu antag: -63; Jurkat NFkB inh: -12; 697 NFkB conf: -428
